Shn3 3UTR inh = reduces Shn3 3'UTR luciferase signal in osteoblasts. Clone20 osteoblast Shn3 3'UTR firefly luciferase, 24 h. inhibition, % at 12.5 µM. actives 0.52% (n = 360,000);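 active = mean inhibition of at least 75% with every replicate also reaching 75%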;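 note: 0% = median of neutral control wells and 100% = pilot-screen positive control compound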
MITF TRPM1 inh = reduces MITF-dependent TRPM1 promoter luciferase signal. SK-MEL-5 TRPM1 promoter luciferase, 24 h. inhibition, % at 12.5 µM. actives 0.83% (n = 330,000). AID 488899;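 active = mean inhibition across replicates of 60% or more, whatever share of single replicates reaches that level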
EBV LMP1 NFkB = inhibitors of Epstein-Barr LMP1-induced NF-kappaB reporter; LMP1-induced NF-kappaB luciferase reporter cells, luminescence; inhibition, % at 12.5 µM; actives 0.69% (n = 350,000); AID 504558; in the data active = inhibition above about 41%;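 note: 0% = neutral control wells and 100% = reference inhibitor control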
PAX8 inh HTS = PAX8 transcriptional activity inhibition. RMG-I TPO-luciferase reporter, SteadyGlo, 24 h. inhibition, % at 12.6 µM. actives 1.2% (n = 360,000). AID 652154;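 active = mean replicate inhibition at least 60% with every replicate also reaching 60%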;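 note: luciferase light reporting Pax8 driven TPO promoter activity; plate controls were median of neutral control wells for no effect and mitoxantrone controls for full effect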
aSyn 5UTR inh = MLPCN primary screen, SNCA 5' untranslated region; actives 0.82% (n = 300,000); alpha-synuclein 5'UTR reporter, inhibitor activity; inhibition, % (tested at 7.5 µM); AID 1813; in the data active = inhibition above about 60%;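 note: H4 neuroglioblastoma cells stably carrying SNCA 5'UTR luciferase fusion; 0% = DMSO wells and 100% = positive control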
* marks the source's active call; other numbers are inactive results; ! = not confirmed by another sample. An excerpt weighted towards active compounds, which were near 2.1% of everything screened.

How did COc1ccc(-c2csc3ncnc(NCCCO)c23)cc1 do in these assays?
Shn3 3UTR inh: 10; MITF TRPM1 inh: -3; EBV LMP1 NFkB: 52*; PAX8 inh HTS: -18; aSyn 5UTR inh: 30

What do the screens show for `C/C(=N\NC(=O)c1cc(C)nc2ccccc12)c1ccccn1`?
Shn3 3UTR inh: 95*; MITF TRPM1 inh: 89*; EBV LMP1 NFkB: 29; PAX8 inh HTS: 26

How did CCOc1ccc(C2Nc3ccc4ccccc4c3-c3c2c(=O)oc2ccccc32)cc1 (stereo not drawn) do in these assays?
Shn3 3UTR inh: 10; MITF TRPM1 inh: 29; EBV LMP1 NFkB: -8; aSyn 5UTR inh: -17

What do the screens show for `COc1ccc2c(c1)-c1nc(N)sc1CC2`?
Shn3 3UTR inh: -32; MITF TRPM1 inh: -9; EBV LMP1 NFkB: -1; PAX8 inh HTS: -5; aSyn 5UTR inh: 1

What do the screens show for `C[C@H]1CCCCO[C@@H](CN(C)S(=O)(=O)c2ccc(Cl)cc2)[C@@H](C)CN([C@@H](C)CO)C(=O)c2cc(N(C)C)ccc2O1`?
PAX8 inh HTS: 70*

What do the screens show for `CC(=O)c1ccc(S(=O)(=O)Nc2cccc(-c3ccc4nncn4n3)c2)cc1`?
Shn3 3UTR inh: 7; MITF TRPM1 inh: -5; EBV LMP1 NFkB: 58*; PAX8 inh HTS: 9; aSyn 5UTR inh: 12

What do the screens show for `COc1ccc2c(c1)c(N=O)c(O)n2C`?
Shn3 3UTR inh: -4; MITF TRPM1 inh: 11; EBV LMP1 NFkB: 0; aSyn 5UTR inh: 27

What do the screens show for `Cc1ccc(-c2ccnc3c(Cl)c(C)nn23)cc1`?
Shn3 3UTR inh: 4; MITF TRPM1 inh: 14; EBV LMP1 NFkB: -8; PAX8 inh HTS: 13; aSyn 5UTR inh: 69*

What do the screens show for `CCS(=O)(=O)N1N=C(c2ccc(NS(C)(=O)=O)cc2)CC1c1ccccc1` (stereo not drawn)?
Shn3 3UTR inh: -17; MITF TRPM1 inh: -16; EBV LMP1 NFkB: 3; PAX8 inh HTS: -9; aSyn 5UTR inh: -1

How did N/C(=N\OC(=O)c1ccccc1Cl)c1ccccn1 do in these assays?
Shn3 3UTR inh: 43; MITF TRPM1 inh: 66*; EBV LMP1 NFkB: 65*; aSyn 5UTR inh: 84*

What do the screens show for `CCNc1ccc(Br)cc(C(=O)/C=C/c2c(Cl)cccc2Cl)c1=O`?
Shn3 3UTR inh: 57; MITF TRPM1 inh: 83*; EBV LMP1 NFkB: 61*; aSyn 5UTR inh: -133

How did CCOC(=O)c1ccccc1OC(=O)CS(=O)c1ccccc1[N+](=O)[O-] (stereo not drawn) do in these assays?
Shn3 3UTR inh: 0; MITF TRPM1 inh: 6; EBV LMP1 NFkB: -1; PAX8 inh HTS: 12; aSyn 5UTR inh: -35

How did O=C(CCN1C(=O)/C(=C/c2ccccc2)SC1=S)Nc1cccnc1 do in these assays?
Shn3 3UTR inh: 15; MITF TRPM1 inh: -11; EBV LMP1 NFkB: -5; PAX8 inh HTS: 5; aSyn 5UTR inh: -3

What do the screens show for `C[C@@H]1CCCCO[C@H](CN(C)Cc2ccc(Cl)c(Cl)c2)[C@@H](C)CN([C@H](C)CO)C(=O)c2cc(NS(=O)(=O)c3ccc(F)cc3)ccc2O1`?
PAX8 inh HTS: 21

Results for O=C(Cc1ccc(NC(=O)C2CCN(C(=O)C3CCCCC3)CC2)cc1)Nc1ccc(C(=O)N2CCOCC2)cc1 ?
Shn3 3UTR inh: -8; MITF TRPM1 inh: 1; EBV LMP1 NFkB: -9; PAX8 inh HTS: 68*

What do the screens show for `Cc1cccc(/C=N/NC(=O)c2c(-c3ccccc3)noc2C)c1O`?
Shn3 3UTR inh: inconclusive; MITF TRPM1 inh: 44; EBV LMP1 NFkB: 8; PAX8 inh HTS: 46; aSyn 5UTR inh: 62*

Results for O=C(NCCCN1CCCC1)c1ccc2c(c1)N(Cc1ccccc1F)C(=O)c1ccccc1S2(=O)=O ?
Shn3 3UTR inh: -4; MITF TRPM1 inh: -6; EBV LMP1 NFkB: -8; PAX8 inh HTS: 7; aSyn 5UTR inh: -18

What do the screens show for `CCC(=O)N(Cc1cc(=O)[nH]c2ccccc12)c1ccccc1`?
Shn3 3UTR inh: -73; MITF TRPM1 inh: 5; EBV LMP1 NFkB: 6; PAX8 inh HTS: 19; aSyn 5UTR inh: 10

How did C[C@@H]1CCCCO[C@@H](CN(C)Cc2ccc(C(F)(F)F)cc2)[C@H](C)CN([C@H](C)CO)C(=O)c2cc(NS(=O)(=O)c3ccc(Cl)cc3)ccc2O1 do in these assays?
PAX8 inh HTS: 103*

Results for C=C1C(=O)C23C(O)C1CCC2C12CCCC(C)(COC(C)=O)C1C(O)C3(O)OC2 (stereo not drawn) ?
Shn3 3UTR inh: 94*; MITF TRPM1 inh: 97*; EBV LMP1 NFkB: inconclusive; PAX8 inh HTS: 123*

What do the screens show for `CN(Cc1ccccc1)C(=O)c1cccc(NC(=O)Cc2cccc([N+](=O)[O-])c2)c1`?
Shn3 3UTR inh: 20; MITF TRPM1 inh: -7; EBV LMP1 NFkB: 0; PAX8 inh HTS: 17
